# Data: PubChem BioAssay (EPA / NIEHS)
# Values joined by “and” are separate entries in the source; they are usually repeats but may differ in a detail not shown here. Equal entries are not always repeated. Records with an inconclusive call do not appear. Active and inactive are the calls of the source. The calls were made as follows: active = hit-call score of the fitted dose curve at least 0.9, where 1 is the maximum; inconclusive = response in the unintended direction; inactive = score below 0.9.
# Molecular target: rat Androgen Receptor (AR), Ar (gene 24208) (UniProt P15207)
# Sequence (P15207 whole entry, looked up): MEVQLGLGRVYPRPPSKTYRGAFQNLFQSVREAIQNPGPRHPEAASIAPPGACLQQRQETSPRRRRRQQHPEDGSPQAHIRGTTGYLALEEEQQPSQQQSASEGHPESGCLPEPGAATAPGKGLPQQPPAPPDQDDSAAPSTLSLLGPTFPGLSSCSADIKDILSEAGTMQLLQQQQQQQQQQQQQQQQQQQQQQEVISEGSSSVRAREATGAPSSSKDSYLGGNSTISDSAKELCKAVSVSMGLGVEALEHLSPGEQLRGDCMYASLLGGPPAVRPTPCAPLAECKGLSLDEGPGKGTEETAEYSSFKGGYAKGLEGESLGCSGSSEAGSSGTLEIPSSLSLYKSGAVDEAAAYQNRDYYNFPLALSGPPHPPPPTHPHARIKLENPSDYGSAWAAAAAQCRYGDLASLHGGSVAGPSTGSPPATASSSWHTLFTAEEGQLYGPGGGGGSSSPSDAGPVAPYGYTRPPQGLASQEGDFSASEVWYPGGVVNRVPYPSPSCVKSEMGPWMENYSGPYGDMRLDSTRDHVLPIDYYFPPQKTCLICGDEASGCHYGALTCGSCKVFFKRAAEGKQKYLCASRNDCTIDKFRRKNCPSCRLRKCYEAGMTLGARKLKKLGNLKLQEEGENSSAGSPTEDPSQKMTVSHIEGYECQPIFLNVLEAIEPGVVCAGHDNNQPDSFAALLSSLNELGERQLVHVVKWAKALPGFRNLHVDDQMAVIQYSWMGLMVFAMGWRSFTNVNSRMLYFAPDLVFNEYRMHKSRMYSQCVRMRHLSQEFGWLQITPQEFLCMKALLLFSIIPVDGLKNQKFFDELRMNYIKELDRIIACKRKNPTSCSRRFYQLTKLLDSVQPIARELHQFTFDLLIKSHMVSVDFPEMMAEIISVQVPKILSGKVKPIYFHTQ
# Assay: NVS_NR_rAR: NovaScreen (NVS) Nuclear Receptor Binding Assay for rat Androgen Receptor (AR) (AID 2283366)
# Outline: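 Cell-free radioligand binding on extracts of prostate from testosterone-pretreated rats, read by filter-based scintillation counting 18 h after dosing. Loss of bound signal fitted positively versus DMSO; primary screen in duplicate at 25 uM, actives followed up in concentration series.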
SMILES,AC50,outcome
NC(=NCCCCCCN=C(N)/N=C(\N)Nc1ccc(Cl)cc1)/N=C(\N)Nc1ccc(Cl)cc1,15.4 µM (active),–
CC(C)(c1ccc(Oc2ccc(N)cc2)cc1)c1ccc(Oc2ccc(N)cc2)cc1,–,inactive
Cc1cc(C(=C2C=CC(=Nc3ccc(S(=O)(=O)O)cc3)C=C2)c2ccc(Nc3ccc(S(=O)(=O)O)cc3)cc2)cc(S(=O)(=O)O)c1N,1.22 µM (active),–
CN(Cc1cnc2nc(N)nc(N)c2n1)c1ccc(C(=O)N[C@@H](CCC(=O)O)C(=O)O)cc1,–,inactive

# Molecular target: guinea pig Sigma Receptor, Non-selective Binding, SIGMAR1 (gene 100135589) (UniProt Q60492)
# Sequence (Q60492 whole entry, looked up): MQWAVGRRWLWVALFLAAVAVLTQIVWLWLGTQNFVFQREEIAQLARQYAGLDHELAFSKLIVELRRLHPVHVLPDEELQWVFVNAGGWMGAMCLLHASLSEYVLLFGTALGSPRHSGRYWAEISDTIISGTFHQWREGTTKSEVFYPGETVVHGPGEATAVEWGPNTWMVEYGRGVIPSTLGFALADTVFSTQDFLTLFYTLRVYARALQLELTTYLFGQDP
# Assay: NVS_OR_gSIGMA_NonSelective: NovaScreen (NVS) Nuclear Receptor Binding Assay for guinea pig Sigma Receptor, Non-selective Binding (AID 2283367)
# Outline: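 Guinea pig brain membranes, cell-free radioligand binding; read 1 h after dosing by filter-based scintillation counting. Loss of signal vs DMSO baseline taken as displacement. Primary screen single concentration 25 uM in duplicate; actives retested in concentration series.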
SMILES,AC50,outcome
NC(=NCCCCCCN=C(N)/N=C(\N)Nc1ccc(Cl)cc1)/N=C(\N)Nc1ccc(Cl)cc1,23.1 µM (active),–
CC[N+](CC)(CC)Cc1ccccc1,15.5 µM (active),–
CCN(CC)CC,–,inactive
CN(C)c1ccc(C(=C2C=CC(=[N+](C)C)C=C2)c2ccccc2)cc1,9.34 µM (active) and 12.5 µM (active),–
CCCCCCCCCCCCCCCCCC[N+](C)(C)Cc1ccccc1,2.32 µM (active),–

# Test system: guinea pig Dopamine Transporter (DAT), gene 100714898
# Assay: NVS_TR_gDAT: NovaScreen (NVS) Transporter Assay for guinea pig Dopamine Transporter (DAT) (AID 2283369);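 also: active compounds lower bound radioligand signal relative to DMSO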
# Outline: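 Test chemicals were incubated 2 h with guinea pig striatal membranes and a radioligand; bound label was separated by filtration and counted. Screening ran at 25 uM, followed by concentration-response testing to a 50 uM maximum.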
SMILES,AC50,outcome
NC(=NCCCCCCN=C(N)/N=C(\N)Nc1ccc(Cl)cc1)/N=C(\N)Nc1ccc(Cl)cc1,0.868 µM (active),–
O=C(c1ccccc1)c1ccccc1,–,inactive
CN(C)CCOC(c1ccccc1)c1ccccc1,6.23 µM (active),–
CCC(C)c1ccccc1O (stereo not drawn),–,inactive
N=C(N)c1ccc(OCCCCCOc2ccc(C(=N)N)cc2)cc1,2.07 µM (active),–
CC(C)(C)c1ccc(O)c(O)c1,45.5 µM (active),–
O=C(CCCN1CCC(O)(c2ccc(Cl)cc2)CC1)c1ccc(F)cc1,0.923 µM (active),–
C[C@]12CC[C@@H]3c4ccc(O)cc4CC[C@H]3[C@@H]1C[C@@H](O)[C@@H]2O,3.04 µM (active),–
CCCCCc1ccc(O)cc1,10.5 µM (active),–
CN(C)c1ccc(C(=C2C=CC(=[N+](C)C)C=C2)c2ccccc2)cc1,4.17 µM (active) and 3.93 µM (active),–
CCCCc1oc2ccccc2c1C(=O)c1cc(I)c(OCCN(CC)CC)c(I)c1,17.8 µM (active),–
CN(Cc1cnc2nc(N)nc(N)c2n1)c1ccc(C(=O)N[C@@H](CCC(=O)O)C(=O)O)cc1,–,inactive
Clc1ccc(Nc2nnc(Cc3ccncc3)c3ccccc23)cc1,6.66 µM (active),–
COC1=CC(=O)C[C@@H](C)[C@]12Oc1c(Cl)c(OC)cc(OC)c1C2=O,3.8 µM (active),–
